# Screening data (PubChem BioAssay)
# HT1080 IDH1KD tx – toxicity to HT-1080 IDH1 knockdown cells (counter line). HT-1080 IDH1 knockdown viability, ATP luminescence, 48 h. Potency, µM (series often up to 46.1 µM), without a hit: at the top dose activity, negative = toxicity, most hits filed as cytotoxic. 360,000 compounds, 2% hits. AID 686971;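 note: 0% = DMSO wells and -100% = cell-free medium wells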
#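 After a 2 h attachment period, IDH1KD HT-1080 cells took pin-transferred compound for 48 h at 37 °C; ATP-based luminescence after 10 min room-temperature reagent incubation reported viability.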
# KB-3-1 cytotox – kills parental KB-3-1 adenocarcinoma cells | 400,000 compounds, 1.4% hits | KB-3-1 viability, CellTiter-Glo ATP luminescence, 72 h | AID 1347075 | Potency, µM (top dose mostly 46.1 µM), hits mostly cytotoxic; note: nearly all actives have a fitted effect of over 60% in size
#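 Screening of KB-3-1 cells (DMEM, 10% FBS, phenol-red free) ran from lowest to highest compound concentration; after 72 h at 37 °C viability was read luminescently and curves fitted.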
# DT40 TDP1 CPT – DT40-hTDP1 cell growth loss with CPT | chicken DT40 Tdp1-/-;hTDP1 cells + 20 nM CPT, ATP luminescence, 48 h | Potency, µM (doses to about 46.2 µM), without a hit: at the top dose activity change, negative = growth inhibition, most hits filed as inhibitors | 420,000 compounds, 12% hits; note: nearly all actives have a fitted effect of over 55% in size
#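 Chicken DT40 Tdp1-/- cells stably complemented with human TDP1 were seeded at 400 cells/well in medium containing 20 nM camptothecin, exposed to pin-transferred compounds, and grown at 37 °C for at least 48 hr. Viability was read as ATP luminescence.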
# DT40 TDP1 no CPT – qHTS for Inhibitors of human tyrosyl-DNA phosphodiesterase 1 (TDP1): qHTS in cells in absence of CPT. DT40 Tdp1-/- hTDP1 cells, no CPT, ATP luminescence, 48 h. Potency, µM (doses to about 46.2 µM), inactives show at the highest dose activity change, negative = growth inhibition, most hits filed as inhibitors. 420,000 compounds, 15% hits. AID 686978, 2013; note: nearly all actives have a fitted effect of over 55% in size
#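 Chicken DT40 Tdp1-/- cells complemented with human TDP1, screened without camptothecin (DMSO vehicle only), 400 cells/well. Compounds pin-transferred, cells incubated at 37 °C for at least 48 hr. Growth read as ATP-dependent luminescence (CellTiter-Glo, 30 min at RT).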
# KB-V1 cytotox – kills drug-selected multidrug resistant KB-V1 cells; KB-V1 MDR cells viability, CellTiter-Glo, 72 h; AID 1347076; 400,000 compounds, 3.4% hits; Potency, µM (titrated, usually from 46.1 µM), most hits filed as cytotoxic; note: nearly all actives have a fitted effect of over 60% in size
#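 In this primary screen, KB-V1 cells overexpressing P-gp are incubated with library compounds (lowest to highest concentration) for 72 h at 37 degrees C before a luminescent ATP viability read.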
# HT1080-NT tox – kills 2HG-producing HT-1080-NT fibrosarcoma cells; HT-1080-NT fibrosarcoma viability, CellTiter-Glo ATP luminescence, 48 h; Potency, µM (doses to about 46.1 µM), for inactives: top-dose activity, negative = less viability, usual class: cytotoxic; 360,000 compounds, 1.6% hits; AID 686970;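 note: NT is the 2HG producing partner of a matched IDH1 knockdown line; 0% = DMSO-treated cells and -100% = media-only wells without cells; nearly all actives have a fitted effect of over 55% in size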
#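 HT-1080-NT; 750 cells/well; 5% FBS RPMI; 48 h compound, 37 degrees C; CellTiter-Glo luminescence; curve fitting and curve-class assignment.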
# Numbers without * were called inactive; i = inactive; u = inconclusive; x = not tested or not shown; [ ] = dose if it differs, or a comment. Rows were chosen to be rich in hits. Some 19% of all compounds tested hit in one or more screens of this group. Calls come from the whole dose curve; as a rule, active = well fitted curve in the direction sought with a large enough effect; inconclusive = small, poorly fitted or top-dose-only effect, or another doubt; inactive = no such curve, though single readings can be large; an effect the other way counts as inactive or inconclusive. Unless noted, % is set by controls: 0 for no effect and ±100 for the full control effect; potency is the fitted concentration of half-maximal effect.
SMILES,HT1080 IDH1KD tx,KB-3-1 cytotox,DT40 TDP1 CPT,DT40 TDP1 no CPT,KB-V1 cytotox,HT1080-NT tox
O=C(COc1ccc(C(=O)c2ccccc2)cc1)NCc1ccc(F)cc1,2.3µM*,u,0.92µM*,1µM*,u,2.1µM*
Cc1cc(C)c2c(c1)/C(=C/C(=O)c1ccc(Br)s1)C(=O)N2,u,18µM*,4.6µM*,3.7µM*,23µM*,u
NC(=O)c1ccccc1NC(=O)Nc1cccc(Cl)c1,-2%,i,12µM*,u,i,1%
CCCCCCCCCCCCCCCCn1cc[n+](CC(C)=O)c1,-16%,8.2µM*,0.65µM*,1.3µM*,i,u
Cc1ccc(CCNc2ncnc(Cl)c2N)cc1,u,u,0.46µM*,0.52µM*,u,0.65µM*
CN(Cc1ccco1)c1ncnc2ccc(-c3ccoc3)cc12,x,i,18µM*,u,i,x
OCc1cn(-c2ccccc2)nc1-c1ccc2c(c1)OCCO2,-15%,i,u,23µM*,u,-7%
CC(C)Oc1ccc(C(=O)OC(C)C(=O)Nc2nc(-c3cccc([N+](=O)[O-])c3)cs2)cc1 (stereo unspecified),-2%,i,16µM*,26µM*,i,-4%
O=C(CSc1nnc(-c2ccc(Cl)cc2)n1Cc1ccco1)NCc1ccc2c(c1)OCO2,-2%,u,u,26µM*,i,-13%
COc1cccc(/C=N/NC(=O)c2cccc3ccccc23)c1,-17%,i,u,u,i,-12%
O=C(CNC(=O)C1CC(=O)N(c2cccc3ccccc23)C1)Nc1ccccc1Br (stereo unspecified),6%,i,-3%,17%,i,-7%
COc1cc(C(CCN2CCOCC2)c2c(OC)cc(OC)c3c(C)cc(=O)oc23)cc(OC)c1OC (stereo unspecified),1%,i,u,-28%,i,1%
CN(Cc1ccccc1)C(=O)COc1ccc2ccccc2c1,2%,i,-26%,-45%,i,0%
CCOC(=O)c1ccc(-n2c(CN3CCC(O)CC3)nc3ccc([N+](=O)[O-])cc3c2=O)cc1,13%,i,21µM*,u,i,8%
CCn1nc(C)cc1C(=O)NC1CC(C)(C)Cc2c1cnn2-c1cccc(F)c1 (stereo unspecified),-10%,i,21µM*,16µM*,u,-1%
Cc1ccc(-c2nc3ccccc3[nH]2)cc1NC(=O)COc1ccc(Cl)cc1Cl,x,i,6.5µM*,5.2µM*,u,x
CCOC(=O)c1c(CN2CCCCC2)n(C)c2cc(Br)c(O)c(CN(C)C)c12,2%,i,18µM*,u,i,5%
COCCCNS(=O)(=O)c1ccc(SC)cc1,-1%,i,2%,u,i,0%
COc1ccc(OCc2cc(C(=O)N3CCCC(O)C3)no2)c2ccccc12 (stereo unspecified),-10%,x,-10%,-18%,x,-19%
CCc1ccc(NC(=O)C(C)OC(=O)c2cccc(S(=O)(=O)N3CCc4ccccc4C3)c2)cc1 (stereo unspecified),-5%,i,-15%,u,i,-2%
CCCn1c(=O)[nH]c(=O)c2c1nc(-c1ccccc1OC(F)F)n2CCOC,4%,i,-9%,-27%,18µM*,2%
Nc1ncnc2c1ncn2C1C=C(CO)C(O)C1O (stereo unspecified),u,8.2µM*,0.037µM*,0.16µM*,u,u
COc1ccc(NC(=O)CCC(=O)Nc2nnc(CC(C)C)s2)cc1Cl,u,i,5%,22%,i,13%
CCOC(=O)C1=C(CN2CC(C)CC(C)C2)NC(=O)NC1c1ccc2c(c1)OCO2 (stereo unspecified),-4%,i,u,26µM*,18µM*,-27%
COc1ccc(C(=O)NCC(c2ccco2)N2CCc3ccccc3C2)c(OC)c1 (stereo unspecified),-16%,i,23µM*,8.2µM*,u,-11%
SMILES,HT1080 IDH1KD tx,KB-3-1 cytotox,DT40 TDP1 CPT,DT40 TDP1 no CPT,KB-V1 cytotox,HT1080-NT tox
Cc1ccc(C)c(NC(=O)Cn2c(=O)n(Cc3ccccc3)c(=O)c3oc4ccccc4c32)c1,x,i,4.6µM*,5.8µM*,i,x
COc1ccccc1N1CCN(CC(=O)Nc2ccc(Cl)c(C(F)(F)F)c2)CC1,u,i,21µM*,u,u,-26%
CC(C)(CO)NCc1ccc(Br)cc1,15%,i,21µM*,u,i,3%
CC1CC(=O)NN1C(=O)c1ccccc1 (stereo unspecified),23%,i,-3%,-19%,i,18%
CCOc1ccccc1NC(=O)n1ncc2cc(Cl)ccc21,x,i,-14%,u,i,x
COc1cc(OC)cc(C2=Cc3ccccc3C(CC(C)=O)N2c2ccc(C#CC3(O)CCCCC3)cc2)c1 (stereo unspecified),-23%,u,u,u,u,-29%
CCOC(=O)c1nc(Nc2ccccc2CC)c2ccccc2n1,-7%,u,u,18µM*,i,-3%
COCCCC1CCN(C(=O)CCc2nnc(CCCCc3ccccc3)o2)CC1,0%,i,u,15µM*,i,8%
CCC(C)Sc1oc(-c2ccco2)nc1S(=O)(=O)c1ccc(Cl)cc1 (stereo unspecified),x,i,18µM*,u,i,x
Cc1nc(-c2ccc(S(=O)(=O)Nc3ccccc3C)cc2)co1,u,i,u,-19%,i,0%
COc1ccc(OC)c(N(CC(=O)N2CCCC2)S(C)(=O)=O)c1,-4%,i,7%,-7%,i,-1%
Cc1ccccc1C(=O)N1CCN(c2ccc([N+](=O)[O-])c(NCc3ccco3)c2)CC1,-5%,i,u,u,u,-11%
Clc1cccc(Cl)c1Cn1c(-c2cccnc2Cl)nc2ccccc21,-24%,i,u,u,i,-5%
CCOC(=O)c1ccc(NC(=O)c2nc[nH]c2C(=O)N2CCc3ccccc3C2)cc1,2%,i,12µM*,13µM*,i,5%
O=C1c2cccc3c([N+](=O)[O-])ccc(c23)C(=O)N1Cc1cccnc1,12µM*,u,3.7µM*,4.6µM*,i,8.2µM*
COc1ccc(/C=N\NC(=O)c2ccccc2Br)cc1COc1c(F)c(F)cc(F)c1F,u,x,u,16µM*,x,-17%
